Experimental findings from PMC5700166 are described below.

The first assay addresses T1, GST-Ap-NF-kB RHD (Exaiptasia pallida (Aiptasia), UniProt A0A913YAJ5 2-422).
T1 sequence: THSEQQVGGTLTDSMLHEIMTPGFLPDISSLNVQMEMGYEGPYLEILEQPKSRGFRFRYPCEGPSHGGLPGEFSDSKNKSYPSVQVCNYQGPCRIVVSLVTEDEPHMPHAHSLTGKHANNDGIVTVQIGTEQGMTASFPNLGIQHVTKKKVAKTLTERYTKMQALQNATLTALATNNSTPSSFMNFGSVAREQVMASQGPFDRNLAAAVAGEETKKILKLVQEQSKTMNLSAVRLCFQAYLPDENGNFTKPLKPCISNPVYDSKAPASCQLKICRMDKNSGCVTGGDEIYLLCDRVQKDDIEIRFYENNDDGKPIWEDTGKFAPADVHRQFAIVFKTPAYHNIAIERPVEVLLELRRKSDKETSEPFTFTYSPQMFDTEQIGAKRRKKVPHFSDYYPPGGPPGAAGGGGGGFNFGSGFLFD
Description: protein-binding microarray (PBM); PBM: ~300 nM protein, 6 mM HEPES pH 7.8, 80 mM KCl, 0.5 mM EDTA, 0.5 mM EGTA, 6% glycerol, 35 ng/ul poly-dIdC, 1% milk, 1 h, room temperature; Ap Aiptasia and Nv Nematostella (sea anemones) / Co Capsaspora / Aq Amphimedon (sponge) / Dm Drosophila / Hu human; RHD is the Rel homology domain; high values mean tight binding. The conditions noted are these: dsDNA, one strand shown.
In the case of “CCGATTAACATCAGGGGAACAACTGATGTTAATCGGGTCTTGATTCGCTTGACGCTGCTG”, the binding signal was found to be 5.15 z-score.

As for “CCGATTAACATCACCGTTCCCCCTGATGTTAATCGGGTCTTGATTCGCTTGACGCTGCTG”, the binding signal amounted to 6.48 z-score.

On to “CCGATTAACATCAAAACATTCCCTGATGTTAATCGGGTCTTGATTCGCTTGACGCTGCTG”, for which the binding signal was 3.1 z-score.

As to “CCGATTAACATCAGGGATTTTACTGATGTTAATCGGGTCTTGATTCGCTTGACGCTGCTG”, the binding signal was 3.97 z-score.

For the sequence “CCGATTAACATCACGGGAGTCCCTGATGTTAATCGGGTCTTGATTCGCTTGACGCTGCTG”, the binding signal was determined as 5.38 z-score.

The sequence “CCGATTAACATCAAAATCCCCCATGATGTTAATCGGGTCTTGATTCGCTTGACGCTGCTG” returned a binding signal of 9.1 z-score.

Consider “CCGATTAACATCAAGGGAAATCCTGATGTTAATCGGGTCTTGATTCGCTTGACGCTGCTG”, for which the binding signal stood at 5.35 z-score.

For “CCGATTAACATCAGGGTAAACCCTGATGTTAATCGGGTCTTGATTCGCTTGACGCTGCTG”, the binding signal is 3.1 z-score.

In the case of “CCGATTAACATCAATCTTTCCCCTGATGTTAATCGGGTCTTGATTCGCTTGACGCTGCTG”, the binding signal stood at 5.5 z-score.

Turning to “CCGATTAACATCACGAATTTCCCTGATGTTAATCGGGTCTTGATTCGCTTGACGCTGCTG”, the binding signal came out at 4.28 z-score.

The sequence “CCGATTAACATCAGGACCTCCCCTGATGTTAATCGGGTCTTGATTCGCTTGACGCTGCTG” displayed a binding signal of 5.62 z-score.

As for “CCGATTAACATCAGGGGATTTAATGATGTTAATCGGGTCTTGATTCGCTTGACGCTGCTG”, the binding signal was 7.05 z-score.

As to “CCGATTAACATCAAATTTCCCGTTGATGTTAATCGGGTCTTGATTCGCTTGACGCTGCTG”, the binding signal came to 3.33 z-score.

Consider “CCGATTAACATCATGGGGAAAAATGATGTTAATCGGGTCTTGATTCGCTTGACGCTGCTG”, for which the binding signal was 5.03 z-score.

Sequence “CCGATTAACATCAAAACCCCCCATGATGTTAATCGGGTCTTGATTCGCTTGACGCTGCTG” yielded a binding signal of 8.56 z-score.

Sequence “CCGATTAACATCAAAGAAACCCCTGATGTTAATCGGGTCTTGATTCGCTTGACGCTGCTG” registered a binding signal of 6 z-score.

In turn, “CCGATTAACATCACGTACTTCCCTGATGTTAATCGGGTCTTGATTCGCTTGACGCTGCTG” showed a binding signal of 1.66 z-score.

Turning to “CCGATTAACATCAGGATTACCCCTGATGTTAATCGGGTCTTGATTCGCTTGACGCTGCTG”, the binding signal was found to be 4.61 z-score.

Take “CCGATTAACATCAACGAATTCCCTGATGTTAATCGGGTCTTGATTCGCTTGACGCTGCTG”: the binding signal worked out at 2.81 z-score.

Sequence “CCGATTAACATCAGGGGGAGGAATGATGTTAATCGGGTCTTGATTCGCTTGACGCTGCTG” showed a binding signal of 5.2 z-score.

“CCGATTAACATCAGGGGTAAATATGATGTTAATCGGGTCTTGATTCGCTTGACGCTGCTG” showed a binding signal of 2.7 z-score.

“CCGATTAACATCAGGGAAGAACCTGATGTTAATCGGGTCTTGATTCGCTTGACGCTGCTG” showed a binding signal of 2.43 z-score.

Regarding “CCGATTAACATCAAAATTACCCATGATGTTAATCGGGTCTTGATTCGCTTGACGCTGCTG”, the binding signal amounted to 2.8 z-score.

“CCGATTAACATCAAATTCCCCCGTGATGTTAATCGGGTCTTGATTCGCTTGACGCTGCTG” displayed a binding signal of 9.52 z-score.

As for “CCGATTAACATCAGGGGGATTACTGATGTTAATCGGGTCTTGATTCGCTTGACGCTGCTG”, the binding signal is 8.76 z-score.

The next assay has as its target T2, GST-Nv-NF-kB (Cys allele) (Nematostella vectensis, UniProt E5G601 2-411).
T2 sequence: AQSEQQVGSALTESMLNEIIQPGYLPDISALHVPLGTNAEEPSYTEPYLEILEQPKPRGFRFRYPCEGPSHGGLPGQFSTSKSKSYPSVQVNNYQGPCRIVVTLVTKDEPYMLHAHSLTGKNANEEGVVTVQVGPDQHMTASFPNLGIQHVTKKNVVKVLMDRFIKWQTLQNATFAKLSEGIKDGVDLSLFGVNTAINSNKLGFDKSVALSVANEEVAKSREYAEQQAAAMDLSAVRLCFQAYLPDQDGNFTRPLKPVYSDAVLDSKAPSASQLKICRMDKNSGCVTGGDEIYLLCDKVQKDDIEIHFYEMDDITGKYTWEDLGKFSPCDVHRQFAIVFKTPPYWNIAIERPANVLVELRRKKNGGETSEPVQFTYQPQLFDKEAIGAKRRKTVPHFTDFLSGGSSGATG
The description is as above. The settings on record: dsDNA, one strand shown.
“CCGATTAACATCAAAGAATTCCCTGATGTTAATCGGGTCTTGATTCGCTTGACGCTGCTG” displayed a binding signal of 7.26 z-score.

“CCGATTAACATCAGGGGGTTTAATGATGTTAATCGGGTCTTGATTCGCTTGACGCTGCTG” showed a binding signal of 5.26 z-score.

Take “CCGATTAACATCAAATTCCCCCCTGATGTTAATCGGGTCTTGATTCGCTTGACGCTGCTG”: the binding signal came to 8.77 z-score.

Take “CCGATTAACATCACGAATCCCCCTGATGTTAATCGGGTCTTGATTCGCTTGACGCTGCTG”: the binding signal was determined as 6.45 z-score.

Sequence “CCGATTAACATCACGGGGAATCCTGATGTTAATCGGGTCTTGATTCGCTTGACGCTGCTG” returned a binding signal of 9.94 z-score.

Regarding “CCGATTAACATCAGGGAAAATAATGATGTTAATCGGGTCTTGATTCGCTTGACGCTGCTG”, the binding signal came to 6.84 z-score.

With “CCGATTAACATCAGGGGACTTTATGATGTTAATCGGGTCTTGATTCGCTTGACGCTGCTG”, the binding signal was 8.29 z-score.

Consider “CCGATTAACATCACATTCCCCCCTGATGTTAATCGGGTCTTGATTCGCTTGACGCTGCTG”, for which the binding signal was determined as 6.39 z-score.

“CCGATTAACATCAACAAACCCCCTGATGTTAATCGGGTCTTGATTCGCTTGACGCTGCTG” had a binding signal of 5.37 z-score.

As to “CCGATTAACATCAGGAAACCCCATGATGTTAATCGGGTCTTGATTCGCTTGACGCTGCTG”, the binding signal was determined as 4.14 z-score.

Sequence “CCGATTAACATCAAATTCCCCCTTGATGTTAATCGGGTCTTGATTCGCTTGACGCTGCTG” came in with a binding signal of 10.3 z-score.

As to “CCGATTAACATCAAAATTTCCCATGATGTTAATCGGGTCTTGATTCGCTTGACGCTGCTG”, the binding signal is 6.36 z-score.

The sequence “CCGATTAACATCAGGCAACCCCCTGATGTTAATCGGGTCTTGATTCGCTTGACGCTGCTG” had a binding signal of 3.96 z-score.

As for “CCGATTAACATCAAGGGTGGGAATGATGTTAATCGGGTCTTGATTCGCTTGACGCTGCTG”, the binding signal was 1.84 z-score.

For “CCGATTAACATCAGGGGAACAACTGATGTTAATCGGGTCTTGATTCGCTTGACGCTGCTG”, the binding signal is 4.83 z-score.

On to “CCGATTAACATCACCGTTCCCCCTGATGTTAATCGGGTCTTGATTCGCTTGACGCTGCTG”, for which the binding signal came out at 5.21 z-score.

Consider “CCGATTAACATCAAAACATTCCCTGATGTTAATCGGGTCTTGATTCGCTTGACGCTGCTG”, for which the binding signal was determined as 5.46 z-score.

Take “CCGATTAACATCAGGGATTTTACTGATGTTAATCGGGTCTTGATTCGCTTGACGCTGCTG”: the binding signal was found to be 3.99 z-score.

With “CCGATTAACATCACGGGAGTCCCTGATGTTAATCGGGTCTTGATTCGCTTGACGCTGCTG”, the binding signal was determined as 3.94 z-score.

For “CCGATTAACATCAAAATCCCCCATGATGTTAATCGGGTCTTGATTCGCTTGACGCTGCTG”, the binding signal came to 9.28 z-score.

“CCGATTAACATCAAGGGAAATCCTGATGTTAATCGGGTCTTGATTCGCTTGACGCTGCTG” gave a binding signal of 7.47 z-score.

“CCGATTAACATCAGGGTAAACCCTGATGTTAATCGGGTCTTGATTCGCTTGACGCTGCTG” showed a binding signal of 4.05 z-score.

For “CCGATTAACATCAATCTTTCCCCTGATGTTAATCGGGTCTTGATTCGCTTGACGCTGCTG”, the binding signal came out at 7.61 z-score.

“CCGATTAACATCACGAATTTCCCTGATGTTAATCGGGTCTTGATTCGCTTGACGCTGCTG” registered a binding signal of 5.72 z-score.

Sequence “CCGATTAACATCAGGACCTCCCCTGATGTTAATCGGGTCTTGATTCGCTTGACGCTGCTG” yielded a binding signal of 4.17 z-score.

“CCGATTAACATCAGGGGATTTAATGATGTTAATCGGGTCTTGATTCGCTTGACGCTGCTG” showed a binding signal of 8.23 z-score.

“CCGATTAACATCAAATTTCCCGTTGATGTTAATCGGGTCTTGATTCGCTTGACGCTGCTG” had a binding signal of 5.71 z-score.

As for “CCGATTAACATCATGGGGAAAAATGATGTTAATCGGGTCTTGATTCGCTTGACGCTGCTG”, the binding signal was 6.62 z-score.

Regarding “CCGATTAACATCAAAACCCCCCATGATGTTAATCGGGTCTTGATTCGCTTGACGCTGCTG”, the binding signal worked out at 6.62 z-score.

As for “CCGATTAACATCAAAGAAACCCCTGATGTTAATCGGGTCTTGATTCGCTTGACGCTGCTG”, the binding signal is 5.33 z-score.

As to “CCGATTAACATCACGTACTTCCCTGATGTTAATCGGGTCTTGATTCGCTTGACGCTGCTG”, the binding signal worked out at 1.92 z-score.

The sequence “CCGATTAACATCAGGATTACCCCTGATGTTAATCGGGTCTTGATTCGCTTGACGCTGCTG” yielded a binding signal of 4.15 z-score.

With “CCGATTAACATCAACGAATTCCCTGATGTTAATCGGGTCTTGATTCGCTTGACGCTGCTG”, the binding signal was 4.07 z-score.

For “CCGATTAACATCAGGGGGAGGAATGATGTTAATCGGGTCTTGATTCGCTTGACGCTGCTG”, the binding signal was found to be 4.58 z-score.

“CCGATTAACATCAGGGGTAAATATGATGTTAATCGGGTCTTGATTCGCTTGACGCTGCTG” returned a binding signal of 3.39 z-score.

Consider “CCGATTAACATCAGGGAAGAACCTGATGTTAATCGGGTCTTGATTCGCTTGACGCTGCTG”, for which the binding signal came to 3.52 z-score.

As to “CCGATTAACATCAAAATTACCCATGATGTTAATCGGGTCTTGATTCGCTTGACGCTGCTG”, the binding signal amounted to 4.69 z-score.

In turn, “CCGATTAACATCAAATTCCCCCGTGATGTTAATCGGGTCTTGATTCGCTTGACGCTGCTG” gave a binding signal of 8.91 z-score.

The sequence “CCGATTAACATCAGGGGGATTACTGATGTTAATCGGGTCTTGATTCGCTTGACGCTGCTG” came in with a binding signal of 7.64 z-score.
